{"source": "PubChem BioAssay (NCATS)", "note": "Inconclusive results are not listed. Values without a mark were called inactive. Unless noted, the call rests on the fitted dose curve; in most records, active means well fitted inhibition curve with a large enough effect; inconclusive means small, poorly fitted or top-dose-only effect; inactive means flat fitted curve, though single readings scatter."}
{"target": "T1, Tyrosine-protein phosphatase non-receptor type substrate 1 (Homo sapiens) + Leukocyte surface antigen CD47 (Homo sapiens) (UniProt P78324+Q08722)", "T1 sequence (P78324 whole entry, looked up)": "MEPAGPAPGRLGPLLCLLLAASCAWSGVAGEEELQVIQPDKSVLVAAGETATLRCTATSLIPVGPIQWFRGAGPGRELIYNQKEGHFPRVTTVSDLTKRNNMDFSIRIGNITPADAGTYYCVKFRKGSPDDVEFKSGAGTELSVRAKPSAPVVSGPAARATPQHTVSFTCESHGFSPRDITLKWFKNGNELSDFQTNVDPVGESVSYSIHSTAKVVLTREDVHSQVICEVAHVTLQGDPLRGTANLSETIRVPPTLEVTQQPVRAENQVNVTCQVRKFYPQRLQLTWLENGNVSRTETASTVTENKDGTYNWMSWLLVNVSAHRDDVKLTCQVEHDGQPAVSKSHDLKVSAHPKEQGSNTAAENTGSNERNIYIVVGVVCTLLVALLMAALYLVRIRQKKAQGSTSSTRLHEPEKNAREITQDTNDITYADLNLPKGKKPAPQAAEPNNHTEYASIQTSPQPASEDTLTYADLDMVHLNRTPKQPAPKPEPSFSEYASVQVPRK", "T1 sequence (Q08722 whole entry, looked up)": "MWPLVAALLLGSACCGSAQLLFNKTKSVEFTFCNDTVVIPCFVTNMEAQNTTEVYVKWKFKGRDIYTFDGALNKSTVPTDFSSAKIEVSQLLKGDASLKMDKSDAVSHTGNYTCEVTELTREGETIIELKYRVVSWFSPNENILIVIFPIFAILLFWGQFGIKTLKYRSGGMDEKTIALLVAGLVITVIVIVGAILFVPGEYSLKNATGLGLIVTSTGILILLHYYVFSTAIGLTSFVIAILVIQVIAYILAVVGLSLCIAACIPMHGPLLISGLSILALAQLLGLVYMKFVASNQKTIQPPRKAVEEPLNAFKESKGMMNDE", "assay": "CD47-SIRPalpha protein protein interaction - LANCE assay qHTS validation (AID 1347057; active means well fitted curve in the direction sought with a large enough effect in the signal ratio, with a control signal flat, not every such curve was filed as active; the % refers to the signal ratio; further: 0% is about no effect)", "conditions": "Recombinant CD47-His / biotin-SIRPalpha, TR-FRET ratio; series mostly up to 38.3 µM; activity change, negative = inhibition: at the top concentration", "in_short": "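Inhibition of soluble CD47/SIRPalpha ectodomain association by titrated compounds, measured as 665/615 nm time-resolved FRET ratio after sequential 30 min room-temperature incubations.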", "units": {"activity change, negative = inhibition": "%"}}
{"smiles": "CN1CCc2ccccc2Cc2[nH]c3ccccc3c2CC1", "activity change, negative = inhibition": 1.71}
{"smiles": "O=C(/C=C/c1ccc(O)c(O)c1)OCCc1ccccc1", "activity change, negative = inhibition": 3.9}
{"smiles": "CC(C)NC[C@@H](O)c1ccc(O)c(O)c1", "activity change, negative = inhibition": 0.843}
{"smiles": "CC(C)NC[C@H](O)COc1cccc2[nH]ccc12", "activity change, negative = inhibition": 0.566}
{"smiles": "Cc1cc(NC2CCCCC2)nc(-n2nc(C)cc2C)n1", "activity change, negative = inhibition": 0.421}
{"smiles": "O=C(O)CNC(=O)C(CS)Cc1ccccc1", "note": "(stereo unspecified)", "activity change, negative = inhibition": 0.264}
{"smiles": "NC(=O)C(=O)O", "activity change, negative = inhibition": 2.77}
{"smiles": "O=C(Nc1ccccc1)c1cc([N+](=O)[O-])ccc1Cl", "activity change, negative = inhibition": 1.06}
{"smiles": "COC1=C(OC)C(=O)c2ccccc2C1=O", "activity change, negative = inhibition": 1.06}
{"smiles": "OCC1O[C@H](O)C(Cl)C(O)C1O", "note": "(stereo partly specified)", "activity change, negative = inhibition": 1.06}
{"smiles": "CCCN(CC1CC1)c1nc(C)nc(Nc2c(Cl)cc(Cl)cc2Cl)c1Cl", "activity change, negative = inhibition": -0.185}
{"smiles": "O=P(O)(O)C(Cl)(Cl)P(=O)(O)O", "activity change, negative = inhibition": 0.118}
{"smiles": "Clc1ccc(N2CCN(Cc3c[nH]c4ncccc34)CC2)cc1", "activity change, negative = inhibition": -0.132}
{"smiles": "Fc1ccc(C(OCCCc2cnc[nH]2)c2ccc(F)cc2)cc1", "activity change, negative = inhibition": -0.791}
{"smiles": "Nc1nc(Nc2ccccc2)nc2c1ncn2[C@@H]1O[C@H](CO)[C@@H](O)[C@H]1O", "activity change, negative = inhibition": 1.14}
{"smiles": "O=C(CCCCCN1CCN(c2ccccc2-c2ccccc2)CC1)NC1CCCc2ccccc21", "note": "(stereo unspecified)", "activity change, negative = inhibition": 0.806}
{"smiles": "O=c1[nH]c2cc([N+](=O)[O-])c([N+](=O)[O-])cc2[nH]c1=O", "activity change, negative = inhibition": 1.04}
{"smiles": "CCCCCCCC/C=C\\CCCCCCCC(=O)NCCO", "activity change, negative = inhibition": -0.835}
{"smiles": "Nc1nc(SCc2ccc([N+](=O)[O-])cc2)c2ncn([C@@H]3O[C@H](CO)[C@@H](O)[C@H]3O)c2n1", "activity change, negative = inhibition": 0.127}
{"smiles": "CC(=O)N[C@H](C(=O)O)C(C)(C)SN=O", "activity change, negative = inhibition": 0.528}
{"smiles": "NC(N)=NC(=O)c1nc(Cl)c(N2CCCCCC2)nc1N", "activity change, negative = inhibition": 1.91}
{"smiles": "CC(C)NCC(O)COc1cccc2ccccc12", "note": "(stereo unspecified)", "activity change, negative = inhibition": 1.84}
{"smiles": "Cc1cc(NC(=O)Nc2ccc3c(ccn3C)c2)sn1", "activity change, negative = inhibition": 3.19}
{"target": "T1, Tyrosine-protein phosphatase non-receptor type substrate 1 (Homo sapiens) + Leukocyte surface antigen CD47 (Homo sapiens)", "assay": "CD47-SIRPalpha protein protein interaction - HTRF assay qHTS validation (AID 1347058; active means well fitted curve in the direction sought with a large enough effect in the signal ratio, not every such curve was filed as active; the % refers to the signal ratio; further: 0% is about no effect)", "conditions": "TR-FRET HTRF CD47-His / biotin-SIRPalpha binding, ratio 665/615; series mostly up to 38.3 µM; activity change, negative = inhibition: at the top concentration", "in_short": "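Soluble extracellular domains (6His-CD47, Avi-tag-biotinylated SIRPalpha) in PBS pH 7.4 with 0.05% IGEPAL CA-630. Compounds were preincubated 30 min at RT with CD47 and anti-His-Eu, then SIRPalpha and SAV-XL665 were added. TR-FRET 665/615 ratio.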", "units": {"activity change, negative = inhibition": "%"}}
{"smiles": "O=C(/C=C/c1ccc(O)c(O)c1)OCCc1ccccc1", "activity change, negative = inhibition": 6.43}
{"smiles": "CC(C)NC[C@H](O)COc1cccc2[nH]ccc12", "activity change, negative = inhibition": -0.138}
{"smiles": "Oc1cc2c(cc1O)CN(C(=S)NCCc1ccc(Cl)cc1)CCC2", "activity change, negative = inhibition": 1.25}
{"smiles": "Cn1cc(C2=C(c3ccc(Cl)cc3Cl)C(=O)NC2=O)c2ccccc21", "activity change, negative = inhibition": -9.4}
{"smiles": "Cc1cc(NC2CCCCC2)nc(-n2nc(C)cc2C)n1", "activity change, negative = inhibition": -0.91}
{"smiles": "O=C(O)CNC(=O)C(CS)Cc1ccccc1", "note": "(stereo unspecified)", "activity change, negative = inhibition": -4.48}
{"smiles": "COc1cccc(C(=O)NCCN2CCN(c3ccc(Cl)cc3)CC2)c1", "activity change, negative = inhibition": 0.786}
{"smiles": "OC[C@H]1O[C@@H](n2cnc3c(NC4CCCCC4)ncnc32)[C@H](O)[C@@H]1O", "activity change, negative = inhibition": 1.79}
{"smiles": "NC(=O)C(=O)O", "activity change, negative = inhibition": -0.835}
{"smiles": "NCCCCCCCCCCN", "activity change, negative = inhibition": 1.54}
{"smiles": "CCCN(CC1CC1)c1nc(C)nc(Nc2c(Cl)cc(Cl)cc2Cl)c1Cl", "activity change, negative = inhibition": -1.04}
{"smiles": "O=P(O)(O)C(Cl)(Cl)P(=O)(O)O", "activity change, negative = inhibition": -1.57}
{"smiles": "COc1cc(SC)ccc1C(=O)N1CCC(Cc2ccccc2)CC1", "activity change, negative = inhibition": 0.603}
{"smiles": "Clc1ccc(N2CCN(Cc3c[nH]c4ncccc34)CC2)cc1", "activity change, negative = inhibition": -8.06}
{"smiles": "Fc1ccc(C(OCCCc2cnc[nH]2)c2ccc(F)cc2)cc1", "activity change, negative = inhibition": -0.664}
{"smiles": "CC(C)(C=O)Cc1cc(C(C)(C)C)c(O)c(C(C)(C)C)c1", "activity change, negative = inhibition": -0.697}
{"smiles": "CC1(C)CCC=[N+]1[O-]", "activity change, negative = inhibition": 2.46}
{"smiles": "Brc1c(Br)c(Br)c2n[nH]nc2c1Br", "activity change, negative = inhibition": -8.9}
{"smiles": "Nc1nc(Nc2ccccc2)nc2c1ncn2[C@@H]1O[C@H](CO)[C@@H](O)[C@H]1O", "activity change, negative = inhibition": 1.58}
{"smiles": "CCCCCCCCCCCCCCCC(=O)OC(CC(=O)O)C[N+](C)(C)C", "note": "(stereo unspecified)", "activity change, negative = inhibition": -0.446}
{"smiles": "NCCCS(=O)(=O)O", "activity change, negative = inhibition": 10.5}
{"smiles": "O=C(CCCCCN1CCN(c2ccccc2-c2ccccc2)CC1)NC1CCCc2ccccc21", "note": "(stereo unspecified)", "activity change, negative = inhibition": 0.0774}
{"smiles": "CCCCCCCC/C=C\\CCCCCCCC(=O)NCCO", "activity change, negative = inhibition": -1.62}
{"smiles": "CC(=O)N[C@H](C(=O)O)C(C)(C)SN=O", "activity change, negative = inhibition": 0.0616}
{"smiles": "O=C(O)CC1CCCc2ccccc2C1O", "note": "(stereo unspecified)", "activity change, negative = inhibition": -4.96}
{"smiles": "CC(C)NCC(O)COc1cccc2ccccc12", "note": "(stereo unspecified)", "activity change, negative = inhibition": 11.9}
{"smiles": "Cc1cc(NC(=O)Nc2ccc3c(ccn3C)c2)sn1", "activity change, negative = inhibition": -3.9}
{"target": "T1, Tyrosine-protein phosphatase non-receptor type substrate 1 (Homo sapiens) + Leukocyte surface antigen CD47 (Homo sapiens)", "assay": "CD47-SIRPalpha protein protein interaction - Alpha assay qHTS validation (AID 1347059);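 further: bead proximity luminescence from CD47 binding SIRPalpha after compound preincubation with SIRPalpha; on the % scale 0 is the no-effect control and ±100 the full control effect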", "conditions": "AlphaScreen CD47-His/biotin-SIRPalpha binding, LOPAC; series mostly up to 38.3 µM; activity change, negative = inhibition: at the top concentration", "in_short": "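AlphaScreen signal between CD47-His (12.5 nM) and biotin-SIRPalpha (25 nM) soluble extracellular domains, bead-captured via Ni-NTA and streptavidin. Compounds, in 7-point titrations, met SIRPalpha 30 min before CD47; PBS pH 7.4 with 0.05% IGEPAL.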", "units": {"activity change, negative = inhibition": "%"}}
{"smiles": "CN1CCc2ccccc2Cc2[nH]c3ccccc3c2CC1", "activity change, negative = inhibition": -12.2}
{"smiles": "O=C(/C=C/c1ccc(O)c(O)c1)OCCc1ccccc1", "activity change, negative = inhibition": 0.0169}
{"smiles": "CC(C)NC[C@@H](O)c1ccc(O)c(O)c1", "activity change, negative = inhibition": -3.05}
{"smiles": "CC(C)NC[C@H](O)COc1cccc2[nH]ccc12", "activity change, negative = inhibition": -8.12}
{"smiles": "Oc1cc2c(cc1O)CN(C(=S)NCCc1ccc(Cl)cc1)CCC2", "activity change, negative = inhibition": -18.3}
{"smiles": "Cn1cc(C2=C(c3ccc(Cl)cc3Cl)C(=O)NC2=O)c2ccccc21", "activity change, negative = inhibition": 4.18}
{"smiles": "COc1cccc(C(=O)NCCN2CCN(c3ccc(Cl)cc3)CC2)c1", "activity change, negative = inhibition": 2.99}
{"smiles": "OC[C@H]1O[C@@H](n2cnc3c(NC4CCCCC4)ncnc32)[C@H](O)[C@@H]1O", "activity change, negative = inhibition": 0.368}
{"smiles": "COc1cccc(OC)c1OCCNCC1COc2ccccc2O1", "note": "(stereo unspecified)", "activity change, negative = inhibition": 3.52}
{"smiles": "COC1=C(OC)C(=O)c2ccccc2C1=O", "activity change, negative = inhibition": -3.08}
{"smiles": "CCCN(CC1CC1)c1nc(C)nc(Nc2c(Cl)cc(Cl)cc2Cl)c1Cl", "activity change, negative = inhibition": 6.63}
{"smiles": "O=P(O)(O)C(Cl)(Cl)P(=O)(O)O", "activity change, negative = inhibition": -3.91}
{"smiles": "COc1cc(SC)ccc1C(=O)N1CCC(Cc2ccccc2)CC1", "activity change, negative = inhibition": -6.18}
{"smiles": "Clc1ccc(N2CCN(Cc3c[nH]c4ncccc34)CC2)cc1", "activity change, negative = inhibition": -15.5}
{"smiles": "CC1(C)CCC=[N+]1[O-]", "activity change, negative = inhibition": -0.688}
{"smiles": "Brc1c(Br)c(Br)c2n[nH]nc2c1Br", "activity change, negative = inhibition": -0.318}
{"smiles": "NCCCS(=O)(=O)O", "activity change, negative = inhibition": -1.53}
{"smiles": "Cn1ncc(S(=O)(=O)Cc2ccccc2)c(Br)c1=O", "activity change, negative = inhibition": 0.959}
{"smiles": "O=c1[nH]c2cc([N+](=O)[O-])c([N+](=O)[O-])cc2[nH]c1=O", "activity change, negative = inhibition": 3.27}
{"smiles": "CCCCCCCC/C=C\\CCCCCCCC(=O)NCCO", "activity change, negative = inhibition": -5.24}
{"smiles": "Nc1nc(SCc2ccc([N+](=O)[O-])cc2)c2ncn([C@@H]3O[C@H](CO)[C@@H](O)[C@H]3O)c2n1", "activity change, negative = inhibition": 2.05}
{"smiles": "CC(=O)N[C@H](C(=O)O)C(C)(C)SN=O", "activity change, negative = inhibition": 1.61}
{"smiles": "O=C(O)CC1CCCc2ccccc2C1O", "note": "(stereo unspecified)", "activity change, negative = inhibition": 2.41}
{"smiles": "NC(N)=NC(=O)c1nc(Cl)c(N2CCCCCC2)nc1N", "activity change, negative = inhibition": -25}
{"smiles": "CC(C)NCC(O)COc1cccc2ccccc12", "note": "(stereo unspecified)", "activity change, negative = inhibition": 0.71}
{"smiles": "Cc1cc(NC(=O)Nc2ccc3c(ccn3C)c2)sn1", "activity change, negative = inhibition": -14.3}
